# Compounds with a hit are over-represented: about 8.7% of the library has one in this group of screens.
# Pf growth 48h – Primary qHTS for delayed death inhibitors of the malarial parasite plastid, 48 hour incubation. P. falciparum luciferase growth in erythrocytes, 48 h. Potency, µM (highest dose often 28.7 µM), usual class: inhibitors. 5.9% of 310,000 active
#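 First compound was added to culture medium, then infected red cells at 0.1% parasitemia and 2% hematocrit (final). After incubation at 37 C under 5% CO2, luciferase detection reagent was dispensed and light output recorded.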
# AMA1 RON2 block – qHTS for Inhibitors of AMA1-RON; Towards Development of Antimalarial Drug Lead: Primary Screen; Potency, µM (doses to about 58.2 µM), most hits filed as inhibitors; Plasmodium falciparum AMA1 (3D7) - RON2 peptide interaction; 0.2% of 360,000 active; AlphaScreen AMA1-biotinylated RON2 peptide binding; further: nearly all actives have a fitted effect of over 45% in size
#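 AMA1 (3D7) with his tag at 25 nM final met compounds first, then biotinylated RON2 peptide at 25 nM; detection used donor plus acceptor beads, 10 µg/mL apiece, read by AlphaScreen after 30 min at room temperature.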
# Vaccinia mCherry – qHTS for Stage-Specific Inhibitors of Vaccinia Orthopoxvirus: mCherry Reporter Primary qHTS. Vaccinia virus mCherry reporter infection, fluorescence. Potency, µM (doses to about 36.5 µM), usual class: inhibitors. 0.63% of 310,000 active; calls by dose curve; tested in A549 cells; further: nearly all actives have a fitted effect of over 35% in size
# Pf growth 96h – Primary qHTS for delayed death inhibitors of the malarial parasite plastid, 96 hour incubation | P. falciparum luciferase reporter growth, 96 h | Potency, µM (doses to about 28.7 µM), most hits filed as inhibitors | 6.9% of 320,000 active | AID 504834, 2011
#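 Compounds incubated with erythrocytes infected by luciferase-expressing P. falciparum (2% hematocrit, 0.05% parasitemia final) for 96 hours, 37 C in 5% CO2. Growth inhibition scored as decreased luciferase luminescence.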
# Vaccinia Venus – qHTS for Stage-Specific Inhibitors of Vaccinia Orthopoxvirus: Venus Reporter Primary qHTS; AID 720580, 2013; Vaccinia virus Venus reporter expression, fluorescence; Potency, µM (top dose mostly 36.5 µM), actives largely listed as inhibitors; 0.46% of 330,000 active; calls by dose curve; tested in A549 cells; further: nearly all actives have a fitted effect of over 30% in size
# Numbers stand for hits; . = inactive; ? = inconclusive; / = not tested or not shown; [ ] = dose if it differs, or a comment. Unless noted, the call rests on the fitted dose curve; in most records, active means well fitted curve in the direction sought with a large enough effect; inconclusive means small, poorly fitted or top-dose-only effect, or another doubt; inactive means no such curve, though single readings can be large; an effect the other way counts as inactive or inconclusive.
SMILES,Pf growth 48h,AMA1 RON2 block,Vaccinia mCherry,Pf growth 96h,Vaccinia Venus
CC(C)CCn1c(=O)c(C(=O)NCc2ccc3c(c2)OCO3)c(O)c2ccccc21,5.86µM,.,.,?,.
CCOC(=O)Cc1ccc(NC(=O)N2CCC(CN3CCC(C)CC3)CC2)cc1,/,/,.,/,.
CSc1ccc(/C=C/C(=O)c2ccc(NC(C)=O)cc2)cc1,.,.,/,0.66µM,.
CCN1CCc2c(OCC(=O)N3N=C(c4cccs4)CC3c3ccc(F)cc3)cccc2C1=O (stereo not drawn),9.3µM,.[11.6 µM],?,?,?
Cc1cc(C)cc(NC(=O)N2CCCN(c3c(Cl)cncc3Cl)CC2)c1,?,.,.,?,.
COc1cccc(OC)c1CN1CCC2(CCC(CNC(=O)c3ccccc3)O2)CC1 (stereo not drawn),/,/,.,/,.
CCOC(=O)c1ccc(NC(=S)N(CCCN2CCN(CC)CC2)Cc2cccs2)cc1,8.3µM,.,.,.,.
CCCNC(=O)c1nnsc1S(=O)c1ccc(Cl)cc1 (stereo not drawn),?,.,?,?,?
CCN(CC(=O)NCc1cccs1)C(=O)c1ccc(-c2cccc(C(F)(F)F)c2)o1,?,.,?,9.3µM,.
O=C(NCc1ccc2c(c1)OCO2)c1nn(-c2ccccc2)c(=O)c2ccccc12,.,.,/,0.738µM,/
COC(=O)c1[nH]c2cc(C)ccc2c1NC(=O)CN1CCN(C(=O)c2ccco2)CC1,?,.,.,3.3µM,.
CC(C)CCOP(=O)(c1ccccc1)c1ccccc1,15µM,.,.,?,.
COc1ccc(NC(=S)N(CCCN2CCC(C)CC2)Cc2cccs2)cc1,.,.,.,5.9µM,.
Cc1ccc(NC(=O)CSC(C)c2nc3ccccc3c(=O)[nH]2)cc1 (stereo not drawn),.,.,.,14.7µM,.
COc1ccc(-c2c(C)oc3c(CN4CCCCC4C)c(O)ccc3c2=O)cc1OC (stereo not drawn),?,.,.,11.7µM,.
COc1ccc2c(c1)-c1ccccc1S(=O)(=O)N2C(C)=O,.,.,.,12µM,.
Cc1ccc(C(=O)NCc2ccc3c(c2)CCN3C(=O)c2ccc(C)cc2)cc1,/,/,.,/,.
Cn1cnnc1SCc1ccc(C(=O)N=Nc2c(O)n(C)c3ccccc23)cc1,?,.,.,10.4µM,.
COc1ccc(OCC(O)Cn2ccnc2C)cc1 (stereo not drawn),.,.,.,?,.
Cc1ccc(C2CC(c3cccs3)=NN2C(=O)CSc2nc(=O)n3cc(C)ccc3n2)cc1 (stereo not drawn),?,.,.,5.2µM,.
Nc1c(-c2nc(-c3cccs3)no2)nnn1-c1cccc(Cl)c1,/,/,.,/,.
COc1ccc(Nc2ccc(S(=O)(=O)N3CCCCC3)cc2[N+](=O)[O-])cc1OC,?,?,?,13µM,.
Cc1noc(C)c1CSCC(=O)Nc1ccc(OC(F)F)c(Cl)c1,.,.,.,.,.
COc1ccc(C(CNC(=O)c2ccc(-c3cccc(C(F)(F)F)c3)o2)N2CCOCC2)cc1 (stereo not drawn),6.6µM,.,.,1.5µM,?
CC(C)(C)c1ccc(CN2C3=NCCCN3c3ccccc32)cc1,3.7µM,.,?,.,?
SMILES,Pf growth 48h,AMA1 RON2 block,Vaccinia mCherry,Pf growth 96h,Vaccinia Venus
CC1CCCCN1Cc1c(O)ccc2c(=O)c(-c3nc4ccccc4s3)c(N)oc12 (stereo not drawn),0.828µM,.,.,1.04µM,.
Cc1nn(S(=O)(=O)c2ccc(F)cc2)c(C)c1S(=O)(=O)N1CCCCCC1,/,/,.,/,.
CCc1ccc(NC(=O)c2sc3nc(C)c(Cl)c(C)c3c2N)cc1,/,/,.,/,.
Cc1c(Cl)cccc1NC(=O)c1ccc2nc(C(C)C)oc2c1,/,/,.,/,.
Cc1oc2ccc(O)c(CN(C)Cc3ccccc3)c2c1C(=O)Nc1cccc(C(F)(F)F)c1,/,/,.,/,?
COc1ccc(S(=O)(=O)Nc2cccc(-c3ccc(N4CCCC4)nn3)c2)cc1OC,/,/,.,/,.
CCN(CC)P(=O)(Nc1ccc([N+](=O)[O-])cc1)c1c(C)nn(CCC#N)c1NC(=O)c1ccc(Cl)cc1Cl (stereo not drawn),7.38µM,.,?,7.38µM,?
Brc1ccc(-c2nnc3ccc(N4CCN(c5ccccc5)CC4)nn23)cc1,?,.,/,11.7µM,/
COc1ccc(C2NC(=S)N(c3ccccc3)C(C)=C2C(=O)Nc2ccccc2)cc1 (stereo not drawn),/,.,.,?,.
Cc1ccc(Cc2nc3ccccc3nc2SCC(=O)NCc2ccc(F)cc2)cc1,/,/,.,/,.
CC1CCCCN1Cc1c(O)ccc2c(=O)c(-c3ccccc3Cl)c(C(F)(F)F)oc12 (stereo not drawn),/,/,.,/,.
CCC(C)NC(=O)c1ccc2nc(-c3ccco3)c(-c3ccco3)nc2c1 (stereo not drawn),/,/,.,/,.
CCOc1ccc(/C=N/NC(=O)Cc2ccccc2)cc1CN1CC2CC(C1)c1cccc(=O)n1C2 (stereo not drawn),6.6µM,.,.,.,.
Cc1ccc(-c2nc(S(=O)(=O)c3ccc(C)cc3)c(N3CCCCC3)o2)cc1,/,/,.,/,.
CC(Oc1ccc(Cl)cc1)c1ccnn1S(=O)(=O)c1ccc(Cl)cc1 (stereo not drawn),?,.,.,.,.
CCc1cccc(NC(=O)CSc2ncc3c(n2)-c2ccccc2N(Cc2ccccc2C)S3(=O)=O)c1,/,/,.,/,.
CCCOP(=O)(c1ccccc1)c1ccccc1,.,.,.,.,.
CC(=O)Nc1c(O)cc(Br)c2nonc12,/,/,.,/,.
COc1ccc(C2=NN(C(=O)CSc3nc(=O)n4cccc(C)c4n3)C(c3ccc(C)cc3)C2)cc1 (stereo not drawn),12µM,.,.,?,.
COc1ccc([C@H]2/C=C\CN(S(=O)(=O)c3cccc4cccnc34)[C@@H](C)C(=O)N2Cc2ccc(F)cc2)cc1,/,.,.,/,.
CCOc1ccc(/C=C/C(=O)C(C(N)=O)=C2SCCS2)cc1,.,.,4.47µM,?,.
CCOc1ccc(NC(=S)N(CCN2CCOCC2)Cc2ccc3c(c2)CCCN3CC)cc1,?,.,/,?,/
Cc1cccc(N2C(=O)C(O)=C(C(=O)c3cccs3)C2c2ccc(C(C)C)cc2)n1 (stereo not drawn),.,.,.,.,.
COc1ccc(-n2c(Cc3cccn3C)nnc2SCC(=O)N2CCC(C)CC2)cc1,?,.,/,0.37µM,/
COc1ccc(C2/C=C\CN(C(=O)Nc3ccccc3-c3ccccc3)CC(=O)N2Cc2ccc(F)cc2)cc1 (stereo not drawn),13.1µM,.,.,13.1µM,?
SMILES,Pf growth 48h,AMA1 RON2 block,Vaccinia mCherry,Pf growth 96h,Vaccinia Venus
CC(C)c1cccc(O)c(=O)c1,2.9µM,.,.,3.3µM,.
CC(C)CCOc1ccc(Oc2nc(N(C)C)nc(N(C)C)n2)nn1,/,/,.,/,.
COc1cc2c(cc1OC)C1=NC(=O)CN1C(SCc1ccccc1C)=N2,?,.,/,12µM,/
CC(SCC(=O)Nc1ccccc1)c1nc2ccccc2c(=O)[nH]1 (stereo not drawn),.,.,.,?,.
O=S(=O)(c1cccs1)N1CN(C2CCCCC2)c2nc3ccccc3nc21,12µM,.,.,5.2µM,.
CCOc1ccc2nc(Cl)c(C3CC(c4ccco4)=NN3S(=O)(=O)c3ccccc3)cc2c1 (stereo not drawn),?,.,.,7.38µM,.
CCCCOc1ccc(CNC(=O)c2cccc(NC(=O)N3CCSc4ncccc43)c2)cc1,/,/,.,/,.
COc1cccc(C(=O)N2c3ccc(C)cc3C(C)(c3ccccc3)CC2(C)C)c1 (stereo not drawn),/,/,.,/,.
COc1ccc(NC(=O)CN(C)C(=O)c2ccc3ccccc3c2)cc1,.,.,.,.,.
CCOC(=O)C1=C(c2ccccc2)Nc2ncnn2C1c1cccc(OC)c1OC (stereo not drawn),?,.,/,1.85µM,.

# Assay outcomes from PubChem.
